Only some compounds are listed: those with a hit (about 1.7% of all), similar ones and a draw of the others.
E-sel TNF inh: TNF alpha driven E-selectin expression inhibition; HUVEC TNFa-induced E-selectin immunofluorescence, high content; inhibition, % at 2 µM; 120,000 compounds, 0.71% hits;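 active means inhibition above the batch mean plus 3 SD, and confirmed as a hit on visual image review, cut at about 43% in these data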;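 further: 0% = TNF-stimulated DMSO wells and 100% = unstimulated control wells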
NFkB transloc inh: blocks IL-1B driven NFkB nuclear translocation in HUVEC cells; inhibition, % at 2 µM; AID 796; 94,000 compounds, 0.43% hits; HUVEC IL-1B NFkB p65 nuclear translocation imaging;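 active means inhibition above about 30% together with a positive call from visual inspection of the well image, limit read from the data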;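 further: nuclear over cytoplasmic p65 intensity ratio measured by imaging; 0% = IL-1B stimulated DMSO wells and 100% = unstimulated DMSO wells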
VCAM1 TNFa inh: reduces TNF alpha induced VCAM1 expression in HUVEC. HUVEC TNFa-induced VCAM-1 immunofluorescence, high-content imaging. inhibition, % at 2 µM. 95,000 compounds, 0.48% hits;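 active means inhibition above the batch mean plus 3 SD, with images confirmed as a hit by eye, cut at about 37% in these data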;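 further: 0% = TNF-stimulated DMSO wells and 100% = unstimulated control wells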
IL1B NFkB pot: enhances IL-1B driven NFkB nuclear translocation; HUVEC IL-1B NFkB p65 nuclear translocation imaging; activation, % at 2 µM; 94,000 compounds, 0.3% hits; AID 819;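 active means activation above 40%, about the mean plus 3 SD, also judged a hit on visual image review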;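 further: percent activation is computed from the nuclear over cytoplasmic p65 intensity ratio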
HUVEC tox TNFa: HUVEC cytotoxicity counter-screen, TNF alpha stimulated. 93,000 compounds, 0.17% hits. cell count reduction, % at 2 µM. AID 848. HUVEC TNFalpha-stimulated, Hoechst cell count, imaging;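 active means cell count reduction exceeding the screen mean by over 5 SD, scaled to untreated wells per plate, cut at about 78% in these data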;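 further: cells counted after 24 h of TNF alpha exposure following the 1 h pretreatment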
HUVEC tox IL1B: toxic to HUVEC cells under IL-1B stimulation. HUVEC cell count loss, Hoechst imaging, IL-1B stimulated. cell count reduction, % at 2 µM. 94,000 compounds, 0.41% hits. AID 845;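 active means cell count reduction more than 3 SD above the screen-wide mean, cut at about 70% in these data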;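 further: normalized per plate to untreated control cells as the no-loss baseline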
Starred values were filed as active, the others as inactive; ? = inconclusive; nt = no result shown.

SMILES	E-sel TNF inh	NFkB transloc inh	VCAM1 TNFa inh	IL1B NFkB pot	HUVEC tox TNFa	HUVEC tox IL1B
COc1ccccc1OCCC(=O)OCC(=O)Nc1ccc(Br)cc1F	-24	nt	nt	nt	nt	nt
N#Cc1c2c(c(NCc3ccco3)n3c1nc1ccccc13)CCC2	nt	6	52	-6	84*	-7
CCOC(=O)c1cnn(-c2ccccc2)c1-n1cccc1C(=O)C(=O)Nc1ccc(OC)cc1	-24	-9	-14	9	-26	94*
CC(C)C(c1nnnn1Cc1cccs1)N1CCN(C(=O)c2ccco2)CC1 (stereo not drawn)	-20	nt	nt	nt	nt	nt
O=C(COc1cccnc1[N+](=O)[O-])Nc1cccc(S(=O)(=O)N2CCCCC2)c1	39	nt	nt	nt	nt	nt
CCOC(=O)C1=C(C)NC(=NC)SC1c1ccccc1 (stereo not drawn)	7	nt	nt	nt	nt	nt
COc1ccc(S(=O)(=O)N(C)CC(=O)Nc2ccc3c(c2)OCO3)cc1OC	-18	7	4	-7	-14	81*
COC(=O)C1=C(C)NC(=O)NC1c1ccc(OC(=O)c2ccco2)cc1 (stereo not drawn)	4	nt	nt	nt	nt	nt
Cc1ccc(NC(=O)C2CCCO2)cc1[N+](=O)[O-] (stereo not drawn)	-14	nt	nt	nt	nt	nt
CC1CN(c2ccc(S(=O)(=O)N3CCOCC3)cn2)CC(C)O1 (stereo not drawn)	23	40*	20	-40	14	2
Cc1cc(SCc2cc(=O)[nH]c3ccccc23)nc2ccccc12	64*	nt	18	nt	34	nt
O=C(CCSc1ccccc1)NCC1CCCO1 (stereo not drawn)	-20	8	1	-8	-23	-31
CN(C)/C=C/C(=O)c1cnc(-c2ccccn2)s1	31	nt	nt	nt	nt	nt
Cc1ccc(Cn2c(C(=O)NCCCN3CCOCC3)cc3sccc32)cc1	23	nt	nt	nt	nt	nt
Cc1cc(C)n(CC(=O)O)c(=O)c1[N+](=O)[O-]	-5	nt	nt	nt	nt	nt
CCOc1ccccc1NC=C1C(=O)OC(C)(C)OC1=O	27	-2	13	2	-7	19
COC(=O)Cn1cnc2c1c(=O)n(C)c(=O)n2C	100*	-3	-8	3	nt	-8
CN(C)/C=C/C(=O)c1ccc(-c2ccc(Cl)cc2Cl)o1	-49	nt	nt	nt	nt	nt
CCn1c(SCC(=O)NCC(=O)Nc2ccc(F)cc2)nnc1-c1cccs1	nt	-4	-4	4	-4	10
O=C(COc1ccccc1Cl)NCc1ccco1	-32	99*	9	-99	-12	80*
CC1(C)N([O-])C2=C(CCCC2)[N+]1=O	-23	nt	nt	nt	nt	nt
CS(=O)(=O)CCC(C(=O)OCC(=O)c1ccc(Cl)cc1)N1C(=O)c2ccccc2C1=O (stereo not drawn)	12	nt	nt	nt	nt	nt
CC(NC(=O)COC(=O)CCNC(=O)c1ccco1)C12CC3CC(CC(C3)C1)C2 (stereo not drawn)	nt	-63	3	63*	-13	-44
C=CCc1cccc2cc(C(=O)Nc3ccccc3C(=O)O)c(=O)oc12	-7	nt	nt	nt	nt	nt
Cc1ccc(NC(=S)NCC2CCCO2)cc1 (stereo not drawn)	1	-11	6	11	-14	-1
SMILES	E-sel TNF inh	NFkB transloc inh	VCAM1 TNFa inh	IL1B NFkB pot	HUVEC tox TNFa	HUVEC tox IL1B
CC(C)C(NC(=O)c1ccc(C(C)(C)C)cc1)C(=O)Nc1cccc(S(N)(=O)=O)c1 (stereo not drawn)	-6	nt	nt	nt	nt	nt
O=S(=O)(c1ccc(Oc2ccc(S(=O)(=O)N3CCOCC3)cc2)cc1)N1CCOCC1	-1	nt	nt	nt	nt	nt
Cc1cc(C(=O)NN)c2cc(Br)ccc2n1	-10	4	56*	-4	52	19
CCN1CCCC1Cn1cnc2c([nH]c3ccc(Cl)cc32)c1=O (stereo not drawn)	5	-4	-6	4	-41	-3
Cc1csc(NC(=O)c2nc(-c3ccccc3)n(-c3ccccc3)n2)n1	-14	nt	nt	nt	nt	nt
Cc1ccc(CN(CC(=O)NC(C)(C)C)C(=O)CNC(=O)c2cccs2)cc1	-18	nt	nt	nt	nt	nt
COC(=O)c1c(NC(=O)c2ccc(S(=O)(=O)N3CCOCC3)cc2)sc2c1CCN(C)C2	17	-11	54*	11	7	-6
Clc1ccc(-n2ncc3c(NCc4ccco4)ncnc32)cc1	-22	-47	nt	?	nt	-43
C=CCCCOc1ccc(C(=O)O)cc1	-7	-2	76*	2	35	8
COc1cc2c(cc1NC(=O)c1cccc([N+](=O)[O-])c1)oc1ccccc12	9	9	14	-9	-6	78*
CS(=O)(=O)c1ccc(S(=O)CC(=O)OCc2ccccc2)c([N+](=O)[O-])c1 (stereo not drawn)	100*	nt	nt	nt	nt	nt
O=C(C1CCCCN1S(=O)(=O)c1ccccc1)N1CCCCC1 (stereo not drawn)	-25	52*	-22	-52	16	10
CC(=O)N1CCc2cc(Br)cc(S(=O)(=O)CCC(=O)N3CCN(c4ccccn4)CC3)c21	-16	nt	nt	nt	nt	nt
C=C(C)c1cccc(C(C)(C)NC(=O)Nc2ccc(Cl)cn2)c1	2	nt	nt	nt	nt	nt
COc1ccc2cc(CN(CCc3ccccc3)Cc3nnnn3Cc3ccco3)c(=O)[nH]c2c1	-15	nt	-3	168*	-56	0
CCOC(=O)N/N=C/c1ccc(C)o1	-16	33*	-10	-33	-2	-12
CCOC(=O)c1ccc2nc(C)cc(Nc3cccc(C(=O)O)c3)c2c1	33	nt	nt	nt	nt	nt
COc1ccccc1N1CCN(CC(O)COc2ccc3c(c2)CCC3)CC1 (stereo not drawn)	-1	2	0	-2	1	-4
COc1ccc(S(=O)(=O)Nc2cc3c(C(C)=O)c(C)oc3c3ccccc23)cc1	29	-9	80*	9	41	40
COc1ccc(C(=O)CN2C(=O)NC3(CCCc4ccccc43)C2=O)cc1OC (stereo not drawn)	100*	-23	24	23	13	-2
O=C(NNc1nc2ccccc2s1)Nc1ccccc1	62*	nt	nt	nt	nt	nt
COc1ccc(Br)cc1CN(C)CC(=O)Nc1cccc(S(N)(=O)=O)c1	5	nt	nt	nt	nt	nt
COc1ccccc1C(=O)NC(CCSC)C(=O)OCC(=O)NC(=O)NCc1ccco1 (stereo not drawn)	97*	nt	nt	nt	nt	nt
CCn1cc(C(=O)C(F)(F)F)c2ccccc21	4	5	-12	-5	9	-24
COc1ccccc1NC(=S)N1CCC(c2nc3cc(C)c(C)cc3[nH]2)CC1	-53	56*	8	-56	-8	-15
SMILES	E-sel TNF inh	NFkB transloc inh	VCAM1 TNFa inh	IL1B NFkB pot	HUVEC tox TNFa	HUVEC tox IL1B
CCC1c2ccc(C)n2CCN1C(=O)Nc1ccccc1C(=O)OC (stereo not drawn)	-17	1	8	-1	-10	92*
CN(CCc1ccccn1)C(=O)CCC1CCCN(C(=O)c2c3c(nn2C)CCCC3)C1 (stereo not drawn)	-11	nt	nt	nt	nt	nt
CC(=O)N1C(C(=O)O)CSC1c1cccc(C)c1 (stereo not drawn)	1	36*	4	-36	-9	3
O=C(NCCO)C(c1ccccc1)c1ccccc1	nt	5	91*	-5	90*	15
CCOc1ccc(NC(=O)CSc2nnc(C(C)C)n2CC)cc1	-2	-57	3	?	-39	95*
Nc1nnc(CCOc2ccccc2Cl)s1	-10	61*	21	-61	-11	-148
COc1ccc(CC(=O)Nc2ccc(-c3nnc(-c4ccccc4)o3)cc2)cc1OC	-46	91*	-8	-91	-12	-14

Bioassay records (PubChem BioAssay)
